Assay results published in PubChem BioAssay (Tox21).
Inconclusive results are not listed. Active and inactive are the calls of the source. Calls follow the shape of the dose curve; as a rule, active = well fitted cell-killing curve with a large enough effect in the repeat runs; inconclusive = weak or mixed curves, or effect the other way; inactive = flat fitted curve, though single readings scatter.

Test: cAMP Responsive Elements (CRE) small molecule agonists, cell-based qHTS assay: qHTS cell viability counter screen (AID 2060914); also: nearly all actives have a fitted effect of over 50% in size
Details: CRE-bla HEK293T viability, CellTiter-Glo luminescence, 5 h; series mostly up to 92.4 µM; activity change, negative = cytotoxicity: at the top concentration
How it was run: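 CRE-bla HEK293T cells in 10% dialyzed FBS medium were exposed to compounds for 3 h at 37C after 18 h plating. CellTiter-Glo was then added in the same wells, and luminescence was read after 30 min at room temperature.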
% is scaled to controls: 0 for no effect and ±100 for the full control effect.

Row | Compound | activity change, negative = cytotoxicity | Potency
1 | CC(C)C(Br)C(=O)NC(N)=O (stereo not drawn) | 4.19% [at 42.5 µM] (inactive) | 
2 | c1cc[c]([Hg][c]2ccccc2)cc1 | -4.91% (inactive) | 
3 | CC(C)(O)c1cnn2c(-c3ccc(F)c(-c4c(F)cccc4C#N)c3)cnc2n1 | 7.87% (inactive) | 
4 | COc1ccc2c3c1O[C@H]1[C@@H](O)C=C[C@H]4[C@@H](C2)N(C)CC[C@@]341 |  | inactive
5 | O=C1C[C@@H]2OCC=C3CN4CC[C@]56c7ccccc7N1[C@H]5[C@H]2[C@H]3C[C@H]46 | 2.89% [at 42.5 µM] (inactive) | 
6 | C#CCO | 5.01% (inactive) | 
7 | c1cncc([C@@H]2CCCCN2)c1 | 22% (inactive) | 
8 | C1CS1 | -20.1% (inactive) | 
9 | c1ccc(C2CO2)cc1 (stereo not drawn) |  | inactive
10 | O=c1[nH]c2ccccc2n1CCCN1CCC(n2c(=O)[nH]c3cc(Cl)ccc32)CC1 | -6.54% [at 42.5 µM] (inactive) | 
11 | CNC(=O)Oc1cccc2c1OC(C)(C)O2 |  | inactive
12 | N#C/C=C/c1ccccc1 | 0.828% (inactive) | 
13 | CCCCCCCCCBr | -0.0983% (inactive) | 
